{"source": "the supplement of paper PMC11732987", "about": "“Enantioselective OTUD7B fragment discovery through chemoproteomics screening and high-throughput optimisation” (Communications Chemistry, 2025)", "assay_in_all_cases": "log2 ratio of Biotin-Ahx-Ub-VS probe labelling (fragment/DMSO); higher = less target engagement (more negative = stronger competition), active = hit call of the paper (q ≤ 0.05, log2 ratio ≤ -1)", "conditions_in_all_cases": "compound concentration: 200 uM; treatment time: 3 h", "key": {"USP19": {"target": "T1, USP19 (UniProt O94966)", "T1 sequence (whole entry)": "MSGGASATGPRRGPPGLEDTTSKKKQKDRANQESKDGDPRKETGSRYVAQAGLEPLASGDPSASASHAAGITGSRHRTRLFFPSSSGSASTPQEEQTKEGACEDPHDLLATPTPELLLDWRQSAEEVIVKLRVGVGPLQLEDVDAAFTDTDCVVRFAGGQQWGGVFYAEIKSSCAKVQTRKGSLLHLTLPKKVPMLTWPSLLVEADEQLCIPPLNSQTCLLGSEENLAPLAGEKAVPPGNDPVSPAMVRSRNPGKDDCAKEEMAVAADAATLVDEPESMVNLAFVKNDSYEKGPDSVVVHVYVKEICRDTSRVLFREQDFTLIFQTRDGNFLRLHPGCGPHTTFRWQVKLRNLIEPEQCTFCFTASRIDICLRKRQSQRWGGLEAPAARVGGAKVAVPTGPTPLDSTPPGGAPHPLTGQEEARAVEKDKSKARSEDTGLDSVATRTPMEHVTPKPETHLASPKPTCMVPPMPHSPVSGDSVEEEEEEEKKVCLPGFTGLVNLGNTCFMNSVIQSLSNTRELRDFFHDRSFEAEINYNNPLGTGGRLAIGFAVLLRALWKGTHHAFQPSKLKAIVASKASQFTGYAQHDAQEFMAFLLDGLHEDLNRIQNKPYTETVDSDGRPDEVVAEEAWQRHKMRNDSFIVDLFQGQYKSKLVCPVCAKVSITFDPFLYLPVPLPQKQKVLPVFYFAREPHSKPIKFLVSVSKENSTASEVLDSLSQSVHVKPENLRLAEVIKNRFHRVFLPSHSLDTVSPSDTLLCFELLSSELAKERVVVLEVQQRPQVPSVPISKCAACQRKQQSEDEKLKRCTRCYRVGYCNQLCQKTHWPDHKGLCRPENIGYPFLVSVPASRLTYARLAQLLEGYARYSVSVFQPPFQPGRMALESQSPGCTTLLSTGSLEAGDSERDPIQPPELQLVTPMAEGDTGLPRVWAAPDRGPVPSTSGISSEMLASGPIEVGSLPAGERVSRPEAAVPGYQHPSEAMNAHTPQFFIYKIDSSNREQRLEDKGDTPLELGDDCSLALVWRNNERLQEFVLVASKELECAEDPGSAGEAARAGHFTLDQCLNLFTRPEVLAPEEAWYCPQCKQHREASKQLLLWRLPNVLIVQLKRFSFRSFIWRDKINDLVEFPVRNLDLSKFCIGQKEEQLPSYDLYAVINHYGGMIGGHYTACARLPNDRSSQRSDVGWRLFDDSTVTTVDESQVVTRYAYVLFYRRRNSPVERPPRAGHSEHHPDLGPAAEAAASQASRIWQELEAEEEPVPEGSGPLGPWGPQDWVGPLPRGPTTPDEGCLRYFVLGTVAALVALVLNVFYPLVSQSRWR", "summary_of_the_method": "(§1)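 HEK293T lysate, 495 µg per sample in Tris/CHAPS/IGEPAL buffer with protease inhibitors, was treated in triplicate with fragment at 200 µM or vehicle for 3 h and then with Biotin-Ahx-Ub-VS at 0.5 µM final for 1 h. Labelled DUBs were NeutrAvidin-enriched, digested with LysC and trypsin, and run by diaPASEF LC-MS/MS. Spectronaut label-free quantities were global-median-normalised, and values are average log2 fragment/vehicle ratios by unpaired t-test on proteins with ≥2 unique peptides.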"}, "USP22": {"target": "T2, USP22 (UniProt Q9UPT9)", "T2 sequence (whole entry)": "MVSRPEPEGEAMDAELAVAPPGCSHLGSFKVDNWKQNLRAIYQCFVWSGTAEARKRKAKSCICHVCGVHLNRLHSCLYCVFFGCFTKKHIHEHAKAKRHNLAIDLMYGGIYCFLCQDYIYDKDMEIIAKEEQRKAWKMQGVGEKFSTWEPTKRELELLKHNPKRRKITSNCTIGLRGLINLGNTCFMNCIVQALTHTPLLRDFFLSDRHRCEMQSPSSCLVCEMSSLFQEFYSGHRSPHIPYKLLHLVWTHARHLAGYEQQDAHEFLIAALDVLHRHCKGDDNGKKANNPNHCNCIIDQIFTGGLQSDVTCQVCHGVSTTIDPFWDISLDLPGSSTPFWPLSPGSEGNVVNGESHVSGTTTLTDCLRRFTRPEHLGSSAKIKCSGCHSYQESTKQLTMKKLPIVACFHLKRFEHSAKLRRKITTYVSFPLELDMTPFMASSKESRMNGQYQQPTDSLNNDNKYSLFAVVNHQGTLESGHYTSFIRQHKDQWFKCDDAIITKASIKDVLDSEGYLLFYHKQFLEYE", "summary_of_the_method": "as §1"}, "USP24": {"target": "USP24 (UniProt Q9UPU5)", "sequence (Q9UPU5 whole entry)": "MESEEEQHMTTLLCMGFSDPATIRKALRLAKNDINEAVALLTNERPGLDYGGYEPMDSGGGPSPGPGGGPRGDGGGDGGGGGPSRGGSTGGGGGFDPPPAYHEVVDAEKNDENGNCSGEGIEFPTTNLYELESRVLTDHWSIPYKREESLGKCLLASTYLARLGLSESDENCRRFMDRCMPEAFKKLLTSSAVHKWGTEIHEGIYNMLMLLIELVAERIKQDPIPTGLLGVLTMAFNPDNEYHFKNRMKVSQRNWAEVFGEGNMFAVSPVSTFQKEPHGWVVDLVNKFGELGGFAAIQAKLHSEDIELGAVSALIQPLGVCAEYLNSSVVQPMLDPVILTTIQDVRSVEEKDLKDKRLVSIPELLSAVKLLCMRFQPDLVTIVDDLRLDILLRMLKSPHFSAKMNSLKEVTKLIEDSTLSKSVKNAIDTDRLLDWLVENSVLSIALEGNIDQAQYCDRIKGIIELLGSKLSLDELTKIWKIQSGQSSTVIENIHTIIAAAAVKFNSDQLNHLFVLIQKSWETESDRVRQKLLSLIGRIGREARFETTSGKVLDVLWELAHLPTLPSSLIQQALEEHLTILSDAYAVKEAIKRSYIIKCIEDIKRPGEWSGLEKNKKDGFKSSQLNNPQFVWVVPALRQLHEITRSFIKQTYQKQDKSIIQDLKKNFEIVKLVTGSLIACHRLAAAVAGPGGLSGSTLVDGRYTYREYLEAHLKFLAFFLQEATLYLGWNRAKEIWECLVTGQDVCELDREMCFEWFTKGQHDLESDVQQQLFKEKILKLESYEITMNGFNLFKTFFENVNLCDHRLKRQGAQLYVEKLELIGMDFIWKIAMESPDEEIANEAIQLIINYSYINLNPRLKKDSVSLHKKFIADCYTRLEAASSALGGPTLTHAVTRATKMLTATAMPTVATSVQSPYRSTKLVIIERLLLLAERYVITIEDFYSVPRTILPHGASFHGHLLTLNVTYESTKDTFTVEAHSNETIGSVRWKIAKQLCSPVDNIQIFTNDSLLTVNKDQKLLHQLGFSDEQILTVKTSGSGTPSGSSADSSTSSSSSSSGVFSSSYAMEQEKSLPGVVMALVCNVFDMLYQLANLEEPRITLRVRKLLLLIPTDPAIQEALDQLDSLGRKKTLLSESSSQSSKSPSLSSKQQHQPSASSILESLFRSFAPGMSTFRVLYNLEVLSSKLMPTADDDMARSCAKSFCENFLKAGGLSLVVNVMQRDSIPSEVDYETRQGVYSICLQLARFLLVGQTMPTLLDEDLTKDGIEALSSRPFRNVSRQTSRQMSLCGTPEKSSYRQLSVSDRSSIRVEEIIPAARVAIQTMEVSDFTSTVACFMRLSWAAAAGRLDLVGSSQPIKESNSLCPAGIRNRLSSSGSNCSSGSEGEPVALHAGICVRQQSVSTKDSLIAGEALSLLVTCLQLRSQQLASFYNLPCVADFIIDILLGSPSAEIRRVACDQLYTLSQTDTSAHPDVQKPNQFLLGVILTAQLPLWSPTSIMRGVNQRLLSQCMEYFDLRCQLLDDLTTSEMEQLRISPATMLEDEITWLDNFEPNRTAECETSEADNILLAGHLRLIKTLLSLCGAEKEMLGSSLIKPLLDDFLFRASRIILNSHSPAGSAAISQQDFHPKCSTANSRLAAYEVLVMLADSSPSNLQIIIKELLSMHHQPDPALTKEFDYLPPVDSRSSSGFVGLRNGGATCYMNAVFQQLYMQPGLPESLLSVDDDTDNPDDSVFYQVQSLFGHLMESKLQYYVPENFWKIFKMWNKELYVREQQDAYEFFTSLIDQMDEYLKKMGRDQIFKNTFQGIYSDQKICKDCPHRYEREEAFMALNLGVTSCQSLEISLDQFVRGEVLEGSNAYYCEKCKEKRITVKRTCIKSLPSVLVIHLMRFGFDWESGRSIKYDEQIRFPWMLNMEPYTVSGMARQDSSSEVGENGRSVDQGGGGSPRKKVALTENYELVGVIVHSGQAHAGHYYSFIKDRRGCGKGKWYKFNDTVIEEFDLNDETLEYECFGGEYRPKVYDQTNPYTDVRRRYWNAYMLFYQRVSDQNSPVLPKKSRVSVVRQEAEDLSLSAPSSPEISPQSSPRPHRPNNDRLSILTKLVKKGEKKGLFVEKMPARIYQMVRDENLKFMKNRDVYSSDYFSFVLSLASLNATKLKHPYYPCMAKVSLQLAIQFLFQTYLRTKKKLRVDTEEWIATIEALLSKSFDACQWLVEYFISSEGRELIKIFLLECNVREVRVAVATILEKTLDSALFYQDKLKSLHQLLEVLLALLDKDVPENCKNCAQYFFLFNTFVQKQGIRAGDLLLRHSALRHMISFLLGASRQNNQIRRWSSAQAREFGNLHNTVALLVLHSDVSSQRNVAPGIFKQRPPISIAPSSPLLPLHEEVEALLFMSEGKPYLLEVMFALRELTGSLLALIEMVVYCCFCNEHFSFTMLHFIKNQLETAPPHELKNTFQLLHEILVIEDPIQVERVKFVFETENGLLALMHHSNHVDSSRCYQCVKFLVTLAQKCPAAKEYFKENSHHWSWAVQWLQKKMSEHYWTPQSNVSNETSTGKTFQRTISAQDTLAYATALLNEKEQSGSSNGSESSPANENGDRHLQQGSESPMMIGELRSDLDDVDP", "summary_of_the_method": "as §1"}, "USP25": {"target": "T3, USP25 (UniProt Q9UHP3)", "T3 sequence (whole entry)": "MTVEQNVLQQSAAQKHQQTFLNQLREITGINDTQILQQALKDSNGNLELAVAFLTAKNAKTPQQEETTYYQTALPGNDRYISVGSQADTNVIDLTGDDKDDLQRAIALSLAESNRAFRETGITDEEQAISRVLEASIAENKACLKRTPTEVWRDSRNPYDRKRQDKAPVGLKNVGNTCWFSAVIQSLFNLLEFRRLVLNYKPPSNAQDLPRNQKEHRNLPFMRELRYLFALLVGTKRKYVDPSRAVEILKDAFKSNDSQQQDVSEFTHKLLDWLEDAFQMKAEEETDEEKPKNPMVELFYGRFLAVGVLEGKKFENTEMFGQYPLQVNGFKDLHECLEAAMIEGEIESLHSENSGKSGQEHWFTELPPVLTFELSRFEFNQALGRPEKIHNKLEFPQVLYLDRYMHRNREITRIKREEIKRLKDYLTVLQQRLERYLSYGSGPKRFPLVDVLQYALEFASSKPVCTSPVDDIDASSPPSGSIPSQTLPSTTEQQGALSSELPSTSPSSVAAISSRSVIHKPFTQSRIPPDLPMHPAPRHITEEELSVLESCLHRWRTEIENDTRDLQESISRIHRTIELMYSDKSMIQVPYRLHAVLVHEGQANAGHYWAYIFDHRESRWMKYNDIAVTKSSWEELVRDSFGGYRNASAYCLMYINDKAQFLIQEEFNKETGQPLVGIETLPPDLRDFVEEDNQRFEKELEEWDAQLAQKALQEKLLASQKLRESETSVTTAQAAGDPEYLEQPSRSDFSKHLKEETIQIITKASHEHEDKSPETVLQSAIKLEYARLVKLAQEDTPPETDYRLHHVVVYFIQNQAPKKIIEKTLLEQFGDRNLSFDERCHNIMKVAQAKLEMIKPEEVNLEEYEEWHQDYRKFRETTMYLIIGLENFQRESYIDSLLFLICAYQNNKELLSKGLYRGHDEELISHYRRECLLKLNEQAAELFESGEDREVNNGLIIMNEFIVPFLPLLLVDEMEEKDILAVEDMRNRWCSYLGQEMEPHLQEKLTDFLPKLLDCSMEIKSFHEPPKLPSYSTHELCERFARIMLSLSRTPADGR", "summary_of_the_method": "as §1"}, "USP28": {"target": "T4, USP28 (UniProt Q96RU2)", "T4 sequence (whole entry)": "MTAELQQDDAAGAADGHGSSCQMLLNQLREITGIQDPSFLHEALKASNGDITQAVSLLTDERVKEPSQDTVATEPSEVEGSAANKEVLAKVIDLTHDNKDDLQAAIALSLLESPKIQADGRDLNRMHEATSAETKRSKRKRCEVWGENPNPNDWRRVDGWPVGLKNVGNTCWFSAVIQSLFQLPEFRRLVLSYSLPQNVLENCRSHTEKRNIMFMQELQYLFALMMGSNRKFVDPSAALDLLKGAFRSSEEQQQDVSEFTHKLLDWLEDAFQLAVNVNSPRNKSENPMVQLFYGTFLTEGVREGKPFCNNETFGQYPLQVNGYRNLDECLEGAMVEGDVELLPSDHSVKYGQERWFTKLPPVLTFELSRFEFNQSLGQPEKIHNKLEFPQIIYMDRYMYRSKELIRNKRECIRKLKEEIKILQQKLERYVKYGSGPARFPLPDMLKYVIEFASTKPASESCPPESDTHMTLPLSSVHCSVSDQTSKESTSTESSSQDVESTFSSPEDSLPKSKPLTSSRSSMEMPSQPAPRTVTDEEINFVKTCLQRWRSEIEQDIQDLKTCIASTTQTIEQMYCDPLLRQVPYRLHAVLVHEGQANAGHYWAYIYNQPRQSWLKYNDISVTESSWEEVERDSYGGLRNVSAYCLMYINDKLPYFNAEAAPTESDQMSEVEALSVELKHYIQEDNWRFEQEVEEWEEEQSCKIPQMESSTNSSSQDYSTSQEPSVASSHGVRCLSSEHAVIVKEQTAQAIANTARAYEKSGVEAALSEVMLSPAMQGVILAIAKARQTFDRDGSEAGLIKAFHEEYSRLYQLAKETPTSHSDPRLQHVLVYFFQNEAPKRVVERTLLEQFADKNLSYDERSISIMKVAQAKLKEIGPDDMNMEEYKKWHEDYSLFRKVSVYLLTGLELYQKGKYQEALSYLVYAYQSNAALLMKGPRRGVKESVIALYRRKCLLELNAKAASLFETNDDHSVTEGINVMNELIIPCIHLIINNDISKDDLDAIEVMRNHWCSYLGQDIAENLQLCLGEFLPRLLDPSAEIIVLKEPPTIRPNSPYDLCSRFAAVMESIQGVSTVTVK", "summary_of_the_method": "as §1"}}, "note": "Unmarked numbers belong to inactive results.", "data": [{"smiles": "Cc1ccc(N(CCC#N)C(=O)CCl)cc1C", "values": [{"measurement": "log2 ratio of Biotin-Ahx-Ub-VS probe labelling", "setting": "USP19", "value": -0.203}, {"measurement": "log2 ratio of Biotin-Ahx-Ub-VS probe labelling", "setting": "USP22", "value": 0.0466}, {"measurement": "log2 ratio of Biotin-Ahx-Ub-VS probe labelling", "setting": "USP24", "value": "-1.05 (active)"}, {"measurement": "log2 ratio of Biotin-Ahx-Ub-VS probe labelling", "setting": "USP25", "value": -0.271}, {"measurement": "log2 ratio of Biotin-Ahx-Ub-VS probe labelling", "setting": "USP28", "value": -0.679}]}]}
